The supplement of paper PMC4466236
The full ranking holds about 33,000 sequences; the median of “E-score (dimensionless, -0.5 to 0.5)” is about -0.058, and the highest 2% start at about 0.35. The list comes from a sample in which the highest values are over-represented; it also holds similar and randomly drawn sequences.

System: MvaT
Experiment: PBM 8-mer E-score (mean of HK and ME arrays) (E-score (dimensionless, -0.5 to 0.5)); higher = stronger relative binding preference
Description: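 Protein binding microarray: GST-tagged full-length MvaT (P. aeruginosa PAO1) bound to two universal double-stranded 60-mer arrays (ME and HK), each with a constant 25-mer primer and a variable 35-mer region covering all 8-mers. The 8-mer E-score (rank-based, range -0.5 to 0.5, >0.45 = specific binding) is the mean of the two arrays.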

Sequence	PBM 8-mer E-score
GTGTTAAA	0.177
GATTGAAA	0.12
CTATAGTA	0.223
TCAAGTGA	-0.00408
ATGATATA	0.262
CCAATAAA	0.302
AAAAGTGC	0.142
CTTCGTGC	-0.0984
GAATACTA	0.212
AACCTTTA	0.192
TATAACAA	0.355
TATTCGGA	-0.000615
ACTTTTAA	0.383
ATAATAGC	0.362
TAATAATA	0.477
ATTATGTG	0.261
ACTTTAAG	0.254
AAGAGGTC	-0.209
TAAATCTA	0.183
CAAATTTA	0.22
AATTTCCC	0.207
AAAAATAT	0.377
CAATTCAC	0.0398
GCCTAGCC	-0.187
ATAAGTTG	0.342

Sequence	PBM 8-mer E-score
AACCCATT	0.0496
ACACGACG	-0.192
ACATTATA	0.396
ATAATGTC	0.337
ACTATATC	0.268
AACTGGTC	-0.0685
CCATAATA	0.287
TAATAACA	0.379
GCATTTTA	0.177
AATAATGG	0.372
AAAGTTAT	0.36
ACGTATTA	0.356
ACTCAGTA	0.118
GGCATATA	0.217
ATAATTCA	0.325
AATTATAT	0.461
ACAGGTGC	-0.152
GATATTAC	0.293
AGCGGGAT	-0.138
AGAGAAAT	0.134
GTATTTAA	0.368
AGATATTA	0.412
ATTCAACG	0.0307
AGTCACAT	-0.0559
AACACCCG	0.00525

Sequence	PBM 8-mer E-score
GCTATAGA	-0.132
GAGATAAC	0.0136
AATACATC	0.173
AAGATCGC	-0.0523
GTAATAGA	0.164
AACTACGG	0.0587
GATAATCC	0.175
GCTTATAA	0.418
CCATAAGG	-0.19
AATAAGTA	0.387
AGCGTCGC	-0.197
GACATTAA	0.222
CGAACAAC	0.0607
GAAGCATA	0.00764
GCAATCCA	-0.0685
TTATACAA	0.359
AACTTAAT	0.381
GAACTAAA	0.338
ATATAACA	0.423
CAACACTA	0.11
GAGATATA	0.303
CGGAGACA	0.0514
TATATAAA	0.47
GCACCGCC	-0.175
CTTAAAAA	0.163

Sequence	PBM 8-mer E-score
TGCAAACA	0.106
CATAATTC	0.223
AATAACGA	0.326
ACACAGGC	-0.0277
GTTAATCA	0.183
ACTTAATA	0.4
ATTTAAGG	0.101
CATAATCA	0.227
CGAGCTTC	-0.313
AATACACA	0.151
CTGTGCTA	-0.0139
AATGTATA	0.366
ACCCCATA	-0.17
ATAGTTTA	0.35
ACAGCAAG	-0.0242
GTATTAAA	0.313
AGAAAGGG	-0.151
GCTAATGA	-0.138
ATATTGTG	0.251
AGGCGAGA	-0.0992
ATGTAAAT	0.327
GCTATTTA	0.252
AACATATC	0.286
AGAACTTG	0.214
CCGGCGCA	-0.0431

Sequence	PBM 8-mer E-score
GATTATCC	0.209
GCAAATAA	0.325
GTTAACTA	0.362
GTATTATA	0.437
ACTTTTAG	0.112
ACGCGGCG	-0.275
CACATAAC	0.209
GCCCCCGC	-0.248
CTCTATTA	0.267
CTCGAGTA	-0.0253
GCGAATAC	0.0443
CTTGGTTA	0.0108
AGTATACT	0.422
CGGAAAAG	0.00958
AATTAAAA	0.373
AACTGACG	0.0522
TACGACAA	0.131
ACTATTTA	0.345
AATACAGC	0.247
ATACTCGG	0.0138
CATAAGGA	-0.0113
CCATCTGA	-0.117
GTATACAC	0.209
CCCGGGGA	-0.299
GATTAACC	0.0145

Sequence	PBM 8-mer E-score
CCAATTAG	0.073
GCCCGACC	-0.267
TAGTCACA	0.0578
ACACAAAT	0.237
CTATTGTA	0.34
ATCAAGGC	-0.14
GGTTAATA	0.276
TTGATAAA	0.253
CAATGTAA	0.236
AAAATAAG	0.331
ATCTGCTA	0.109
AATCAATA	0.283
GATATCTA	0.267
GTCATATA	0.282
AGATCGAG	-0.129
ATTTATAG	0.342
AAATTCCG	0.108
CCAAGTTC	0.0376
CCTTACCG	-0.129
AAATTATT	0.401
AAGTATTA	0.388
AGTCCGTC	-0.103
AGAAATCA	-0.0327
ATTGTTAA	0.393
GGATTAAA	0.232

Sequence	PBM 8-mer E-score
TAAATAAA	0.421
GCCCGCGA	-0.31
ATTATGAA	0.269
ACGGGCCG	-0.277
CATTATTA	0.432
AGATTAAT	0.379
ATAGTATG	0.21
TCCCACAA	0.0216
CACTATTA	0.357
AATTACAA	0.367
GTAATAAC	0.297
AATAGTCG	0.218
ATCCTGGA	0.0568
AAGATTAT	0.286
CCCCACTA	-0.172
AGCTATAT	0.328
GGTTTAAA	0.31
GATATATC	0.396
GTATTTTA	0.37
GATATCAC	0.119
TATACATA	0.389
AGATACTA	0.143
GATTAAAC	0.191
GTGTAATA	0.342
CGATATAA	0.395
